Assay results as given in PubChem BioAssay AID2284368 (EPA ToxCast).
Results filed as inconclusive are left out. Activity calls are given as the source filed them. The calls were made as follows: active = hit-call score of the fitted dose curve at least 0.9, where 1 is the maximum; inconclusive = response in the unintended direction; inactive = score below 0.9.

What follows are compounds tested against Estrogen receptor (Homo sapiens) (UniProt P03372) (assay: ATG_hERa_EcoTox2: Attagene TRANS-FACTORIAL EcoTox-2 HepG2 Assay for human Estrogen Receptor (ER)).
Estrogen receptor (Homo sapiens), sequence (P03372 whole entry, looked up): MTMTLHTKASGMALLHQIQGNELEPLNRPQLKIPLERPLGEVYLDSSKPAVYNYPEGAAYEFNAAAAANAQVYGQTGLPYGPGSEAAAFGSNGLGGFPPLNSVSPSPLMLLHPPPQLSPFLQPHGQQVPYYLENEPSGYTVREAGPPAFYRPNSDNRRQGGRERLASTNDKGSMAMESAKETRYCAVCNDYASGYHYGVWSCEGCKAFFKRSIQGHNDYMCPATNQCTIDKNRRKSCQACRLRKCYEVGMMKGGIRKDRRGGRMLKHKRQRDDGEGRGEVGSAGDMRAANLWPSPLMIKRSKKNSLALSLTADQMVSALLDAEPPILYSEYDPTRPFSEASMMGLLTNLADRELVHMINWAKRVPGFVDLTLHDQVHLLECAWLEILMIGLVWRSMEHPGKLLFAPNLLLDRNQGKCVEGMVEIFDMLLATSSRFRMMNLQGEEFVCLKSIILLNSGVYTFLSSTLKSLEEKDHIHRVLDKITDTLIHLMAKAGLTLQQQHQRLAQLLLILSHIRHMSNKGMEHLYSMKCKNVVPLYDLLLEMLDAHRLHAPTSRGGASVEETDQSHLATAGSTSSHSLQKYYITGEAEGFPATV
Method: ATG_EcoTox2 is a cell-based, multiplexed assay created by modifying the existing Attagene TRANS-FACTORIAL system to include a panel of nuclear receptors from some or all the following species: human (Homo sapiens), african clawed frog (Xenopus laevis), rainbow trout (Oncorhynchus mykiss), japanese medaka (Oryzias latipes), and zebrafish (Danio rerio). The ECOTOX2-FACTORIAL format uses HepG2, a human liver cell line, with measurements taken at 24 hours after chemical dosing in a 24-well plate. ATG_hERa_EcoTox2 is one of 29 assay components measured or calculated from the ATG_EcoTox2 assay. It is designed to make measurements of mRNA induction, a form of inducible reporter, as detected with fluorescence intensity signals by Reverse transcription polymerase chain reaction (RT-PCR) and Capillary electrophoresis technology.The assay endpoint ATG_hERa_EcoTox2 was analyzed in the positive analysis fitting direction relative to DMSO as the negative control and baseline of activity. Using a type of inducible reporter, measures of mRNA for gain-of-signal activity can be used to understand the reporter gene at the transcription factor-level as they relate to the gene ER. Furthermore, this assay endpoint can be referred to as a primary readout, because this assay has produced multiple assay endpoints where this one serves a reporter gene function. To generalize the intended target to other relatable targets, this assay endpoint is annotated to the nuclear receptor intended target family, where the subfamily is steroidal.
Human liver HepG2 cells are transiently transfected with multiple reporter transcription units (MRTUs) in 6-well plates using FuGene 6 reagent (Roche; 3 ml FuGene/1 mg DNA). The MRTU constructs are regulated by a cis-regulating element (promoter). Each RTU expresses a GAL4-UAS that regulates the transcription of a nearby target reporter gene sequence. A major difference between the CIS and TRANS system is that in CIS activities of endogenous TFs are measured, whereas the TRANS assay evaluates changes in activities of exogenous, chimeric NR-Gal4 proteins. […] At the end of 24 hour incubation, total RNA was isolated using TriZol reagent (Invitrogen). The isolated RNA is then reverse-transcribed using oligo(dT) primer and Mo-MLV reverse transcriptase (Invitrogen) with DNAse I (Ambion) treatment for 30 min. The one-tenth of the produced cDNA was amplified by PCR using Taq DNA polymerase (Invitrogen) and two reporter sequence-specific primers. The PCR products were fluorescently labeled by primer extension with 6-arboxyfluorescein (6-FAM) 5'-labeled reporter sequence-specific primer (2 min at 95 C, 20 s at 68 C and 10 min at 72 C) and these products were digested with 5U of HpaI (New England Biolabs) for 2h at 37 C. The fragments were purified using Qiaquick PCR columns (Qiagen), analyzed on an ABI 3130xL genetic analyzer (Applied Biosystems) with peak positions identified by using a set of X-rhodamine (ROX)-labeled MapMarker1000 molecular weight standards (BioVentures). The raw capillary electrophoresis data was processed using Attagraph software (Attagene).
With `C[C@]12C=CC(=O)C=C1CC[C@@H]1[C@@H]2C(=O)C[C@@]2(C)[C@H]1CC[C@]2(O)C(=O)CO` the AC50 was 29.2 µM (active).
In the case of `Cc1c(C)c2c(c(C)c1O)CCC(C)(COc1ccc(CC3SC(=O)NC3=O)cc1)O2` (stereo unspecified), the outcome is reported as “inactive”.
With `CC(C)OC(=O)C(C)(C)Oc1ccc(C(=O)c2ccc(Cl)cc2)cc1` the outcome was “inactive”.
With `Cc1cccc(Nc2cc(Cl)nc(SCC(=O)O)n2)c1C` the outcome was “inactive”.
For `Cc1ccc(C)c(OCCCC(C)(C)C(=O)O)c1`, the AC50 was 50 µM (active).
`CC(c1cc2ccccc2s1)N(O)C(N)=O` (stereo unspecified) was tested, and the AC50 was 50 µM (active).
`C=C(c1ccc(C(=O)O)cc1)c1cc2c(cc1C)C(C)(C)CCC2(C)C` was tested, and the outcome was “inactive”.
For `C[C@@H]1C[C@H]2[C@@H]3CCC4=CC(=O)C=C[C@]4(C)[C@@]3(F)[C@@H](O)C[C@]2(C)[C@@]1(O)C(=O)COP(=O)(O)O`, the outcome was “inactive”.
With `CN(CCOc1ccc(CC2SC(=O)NC2=O)cc1)c1ccccn1` (stereo unspecified) the outcome was “inactive”.
For `CC(C)(Oc1ccc(CCNC(=O)c2ccc(Cl)cc2)cc1)C(=O)O`, the AC50 was 122 µM (active).
`CC(C)(Oc1ccc(C2CC2(Cl)Cl)cc1)C(=O)O` (stereo unspecified) was tested, and the outcome was “inactive”.
